From PubChem BioAssay
Cycloheximide cs: Cycloheximide Counterscreen for Small Molecule Inhibitors of Shiga Toxin | cell reporter, cycloheximide protein synthesis inhibition counterscreen | max response, % | 12% of 300,000 active | AID 2314, 2010; in the data active = max response mostly above about 13%, no sharp cut-off; inactive = mostly below about 14%; also: read at 38.3 µM for the half of the compounds with a filed dose; 0% is about no effect
Pf growth 48h: Primary qHTS for delayed death inhibitors of the malarial parasite plastid, 48 hour incubation. P. falciparum luciferase growth in erythrocytes, 48 h. Potency, µM (highest dose often 28.7 µM), for the others: at the highest dose activity change, negative = inhibition, actives largely listed as inhibitors. 5.9% of 310,000 active; also: potency is read from the fitted curve at half-maximal effect; % is scaled to controls: 0 for no effect and ±100 for the full control effect
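Read-out is firefly luciferase luminescence from an integrated reporter in P. falciparum, so falling signal marks reduced parasite growth. Infected erythrocytes were at 2% hematocrit and 0.1% parasitemia (final) in Albumax-supplemented RPMI 1640.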
SARS PLpro yeast: qHTS of Yeast-based Assay for SARS-CoV PLP | 0.19% of 330,000 active | S. cerevisiae expressing SARS-CoV PLpro, growth rescue | Potency, µM (highest dose often 32.9 µM), without a hit: at the highest dose activity, positive = growth rescue, hits mostly activators; calls by dose curve; also: potency is read from the fitted curve at half-maximal effect; 0% is about no effect; nearly all actives have a fitted effect of over 55% in size
Shiga toxin inh: A qHTS for Small Molecule Inhibitors of Shiga Toxin; AID 2315, 2010; Vero cells, Shiga toxin protein synthesis inhibition reporter; 9.2% of 290,000 active; inhibition, % at 38.7 µM; in the data active = inhibition mostly above about 28%, no sharp cut-off; inactive = mostly below about 43%; also: 0% is about no effect
Pf growth 96h: Primary qHTS for delayed death inhibitors of the malarial parasite plastid, 96 hour incubation. Potency, µM (top dose mostly 28.7 µM), inactives show at the highest dose activity change, negative = inhibition, actives largely listed as inhibitors. 6.9% of 320,000 active. P. falciparum luciferase reporter growth, 96 h; also: potency is read from the fitted curve at half-maximal effect; % is scaled to controls: 0 for no effect and ±100 for the full control effect
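96 h incubation, 37 C, 5% CO2, of luciferase-reporter P. falciparum-infected RBCs (2% hematocrit, 0.05% parasitemia final) with test compounds; endpoint luminescence.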
AMA1 RON2 block: qHTS for Inhibitors of AMA1-RON; Towards Development of Antimalarial Drug Lead: Primary Screen; Plasmodium falciparum AMA1 (3D7) - RON2 peptide interaction; AlphaScreen AMA1-biotinylated RON2 peptide binding; Potency, µM (titrated, usually from 58.2 µM), for the others: at the top dose activity change, negative = inhibition, usual class: inhibitors; 0.2% of 360,000 active; AID 720542, 2013;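 also: potency is read from the fitted curve at half-maximal effect; 0% = vehicle wells and -100% = peptide control; nearly all actives have a fitted effect of over 45% in size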
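AMA1 (3D7) with his tag at 25 nM final met compounds first, then biotinylated RON2 peptide at 25 nM; detection used donor plus acceptor beads, 10 µg/mL apiece, read by AlphaScreen after 30 min at room temperature.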
The depositor's hits bear a star; ? = inconclusive; / = no result given; [ ] = another dose, or the depositor's remark. Hits are enriched below; roughly 19% of the tested compounds scored in any of these assays. Unless noted, calls follow the shape of the dose curve; as a rule, active = well fitted curve in the direction sought with a large enough effect; inconclusive = small, poorly fitted or top-dose-only effect, or another doubt; inactive = no such curve, though single readings can be large; an effect the other way counts as inactive or inconclusive.

SMILES	Cycloheximide cs	Pf growth 48h	SARS PLpro yeast	Shiga toxin inh	Pf growth 96h	AMA1 RON2 block
CN(CC(=O)Nc1ccc(Br)cc1)Cc1ccccc1	19.0*	18.6%	-6.0%	7.0	-11.0%	-0.9%
Cc1cc(NC(=O)c2ccc3c(c2)C(=O)N(C(C)(C)C)C3=O)no1	21.3*	36.6%	-3.1%	33.7	?	-2.3%
O=C(CSC1=NCCS1)N1CCc2ccccc21	41.1*	134.5%	0.7%	178.3*	?	?
COc1ccc(S(=O)(=O)N2Cc3ccccc3CC2C(=O)Nc2nccs2)cc1 (stereo not drawn)	28.6*	168.2%	-3.4%	74.8*	188.1%	28.2%
N/C(Cc1ccc(Cl)cc1)=N\OC(=O)c1ccc2ccccc2c1	8.6	?	-23.4%	4.8	10.4µM*	4.9%
COCC1CCCCN1C(=O)c1ccc2oc(CCCc3ccccc3)nc2c1 (stereo not drawn)	36.8*	?	-8.9%	61.2*	-7.6%	-13.3%
O=C(CSc1nnc(COc2ccc(F)cc2)o1)N1c2ccccc2CCc2ccccc21	7.8	4.15µM*	-7.0%	-5.2	?	3.6%
CC(C)c1cc(C(=O)Nc2cc(Cl)ccc2O)no1	67.9*	?	?	142.8*	?	1.9%
O=S(=O)(NCc1csc(-c2cccs2)n1)c1ccc(Cl)cc1	-2.7	0.9%	-1.2%	-19.8	7.3%	-8.1%
COc1cccc(NC(=O)CN(c2cccc(C(F)(F)F)c2)S(C)(=O)=O)c1	2.9	?	14.2%	-25.6	18.1%	-10.0%
N#Cc1ccccc1S(=O)(=O)Nc1ccc2c(c1)C(=O)OC2	-1.1	21.3%	-1.8%	-10.1	-25.9%	16.8%
COc1ccc2oc(=N)c(-c3nnc4n3CCCCC4)cc2c1	-4.7	38.6%	-10.6%	-10.3	/	14.1%
COC(=O)CCC(=O)COc1ccc(OC)cc1C#N	22.9*	237.5%	2.8%	40.3	260.3%	1.4%
COc1ccc(CCNC(=O)c2cc3c(=O)n4ccccc4nc3n(CC3CCCO3)c2=N)cc1OC (stereo not drawn)	7.7	?	-1.9%	21.0	?	-7.0%
COc1ccc(-n2nc(C(=O)NCC(=O)N3CCN(c4ccccc4OC)CC3)c3ccccc3c2=O)cc1OC	3.2	1.65µM*	-0.8%	-6.6	?	13.6%
CCOC(=O)C1(Cc2ccccc2)CCCN(C(=O)c2cn[nH]c2)C1 (stereo not drawn)	-2.3	4.4%	-0.1%	-6.3	-8.2%	10.7%
COc1cccc(N2CC(C)Cn3c2nc2c3c(=O)[nH]c(=O)n2C)c1 (stereo not drawn)	1.5	37.8%	-1.2%	-4.9	-2.5%	-4.5%
CCCCn1nc2cc(C(=O)NC3CCCc4ccccc43)ccc2c1OCC (stereo not drawn)	1.9	-27.8%	-6.0%	-7.5	?	-7.9%
CC(C)N(C(=O)CSc1nnc(NC(=O)Cc2cccs2)s1)C(C)C	4.5	0.0%	0.0%	33.7	32.5%	1.3%
CNC(=S)Nc1cc(C(=O)N2CCCC2)ccc1N1CCCC1	6.7	22.2%	0.5%	26.1	5.22µM*	-6.6%
COc1cccc(-c2cn(C[C@H]3CC[C@@H]([C@@H]4CC[C@H](Cn5cc(-c6cccc(OC)c6)nn5)O4)O3)nn2)c1	6.3	?	-3.4%	-5.6	7.38µM*	-6.8%
CN(C(=O)c1cccc(NC(=O)Cc2ccc(NC(=O)C3CCCN(S(=O)(=O)c4cccc([N+](=O)[O-])c4)C3)cc2)c1)C1CCCCC1 (stereo not drawn)	/	/	/	/	/	-10.3%
Cn1cccc1/C=C(/C#N)c1ccc(F)cc1	26.4*	25.0%	0.6%	37.5	46.2%	?
O=C(Nc1ccccn1)c1sc2cc([N+](=O)[O-])ccc2c1Cl	20.9*	72.5%	-12.9%	59.1*	320.0%	-5.2%
CC(C)c1ccc(NC(=O)C[n+]2ccn(C3=C([O-])c4ccccc4C3=O)c2)cc1	-3.4	0.0%	0.5%	-15.3	-23.8%	-6.0%
O=C(Cc1ccc(-c2ccccc2)cc1)Nc1ncccc1O	37.2*	75.1%	-9.6%	79.9*	68.7%	52.0%
